# Screens as filed in PubChem.
# HT1080NT lethal: kills 2HG-producing HT-1080-NT fibrosarcoma cells | HT-1080-NT fibrosarcoma viability, CellTiter-Glo ATP luminescence, 48 h | Potency, µM (highest dose often 46.1 µM), for inactives: at the highest dose activity, negative = less viability, actives largely listed as cytotoxic | hit rate 1.6% among 360,000 | AID 686970;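 note: NT is the 2HG producing partner of a matched IDH1 knockdown line; potency is the fitted concentration of half-maximal effect; 0% = DMSO-treated cells and -100% = media-only wells without cells; nearly all actives have a fitted effect of over 55% in size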
#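 HT-1080-NT; 750 cells/well; 5% FBS RPMI; 48 h compound, 37 degrees C; CellTiter-Glo luminescence; curve fitting and curve-class assignment.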
# HT1080 IDH1KD tx: HT-1080 IDH1 knockdown cell toxicity (counter line). hit rate 2% among 360,000. AID 686971. Potency, µM (series often up to 46.1 µM), for the others: at the top dose activity, negative = toxicity, most hits filed as cytotoxic. HT-1080 IDH1 knockdown viability, ATP luminescence, 48 h;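 note: potency is the fitted concentration of half-maximal effect; 0% = DMSO wells and -100% = cell-free medium wells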
#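 After a 2 h attachment period, IDH1KD HT-1080 cells took pin-transferred compound for 48 h at 37 °C; ATP-based luminescence after 10 min room-temperature reagent incubation reported viability.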
# TGFb inhibitor: blocks TGF-b signaling. HepG2 CAGA-GFP TGF-b/SMAD3 reporter, GFP fluorescence, 18 h; TGF-beta stimulated, 500 pg/mL final. Potency, µM (series often up to 46.1 µM), for inactives: top-dose activity, negative = inhibition, hits mostly inhibitors. hit rate 1.2% among 410,000. AID 588855; note: potency is the fitted concentration of half-maximal effect; % is set by controls: 0 for no effect and ±100 for the full control effect; nearly all actives have a fitted effect of over 65% in size
#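 GFP signal (ex488/em500-530) from TGF-beta-stimulated HEPG2 CAGA-GFP cells, 500 pg/mL final, 18 h at 37 degrees C in DMEM plus 1% FBS, normalized to unstimulated and DMSO-stimulated controls.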
# Giardia killer: Giardia lamblia killing; Giardia lamblia trophozoite viability; activity change, % at 7.66 µM, hits read low; AID 540267; hit rate 0.15% among 340,000; in the data active = activity change below about -80%; inconclusive = between about -30% and that limit;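 note: parasites exposed to compound for two days anaerobically before the ATP read; % is set by controls: 0 for no effect and ±100 for the full control effect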
#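 Trophozoite viability was measured as ATP-dependent luminescence, read 15-30 min after reagent addition. Before that, parasites at 100 cells/well were exposed to compounds for 48 h, anaerobically, at 37 deg C.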
# IL-1B inflam inh: inflammasome signaling inhibition, IL-1 beta readout | THP-1 LPS/ATP IL-1B secretion, AlphaLISA, 16 h; hits give low values | activity change, % at 57.5 µM | hit rate 4.7% among 360,000; in the data active = activity change below about -50%; inconclusive = mostly about -30% to -49%; note: % is set by controls: 0 for no effect and ±100 for the full control effect
#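 THP-1 cells pretreated 1 hr with compounds (up to 57.5 uM final), then stimulated with LPS (250 ng/mL final) plus ATP (1.25 mM final); secreted IL-1B measured by AlphaLISA after 16 hr, decreased signal indicating inhibition.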
# HepG2 viability: kills HepG2 cells in TGF-b inhibitor counter-screen; hit rate 0.76% among 410,000; HepG2 CAGA-GFP viability, ATP luminescence, 18 h; Potency, µM (top dose mostly 46.1 µM), without a hit: at the highest dose activity change, negative = cytotoxicity, most hits filed as cytotoxic; note: potency is the fitted concentration of half-maximal effect
#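 HepG2 CAGA-GFP cells (1000/well, DMEM with 1% FBS) received compound, then TGF-beta at 500 pg/mL final, and were incubated 18 hours at 37 degrees C. Viability was read by CellTiter-Glo luminescence. Media-only wells were set as complete cell-killing and DMSO as no toxicity.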
# * = called active by the depositor; u = inconclusive; x = no result given. An excerpt weighted towards active compounds, which were near 6.5% of everything screened. Unless noted, calls come from the whole dose curve; as a rule, active = well fitted curve in the direction sought with a large enough effect; inconclusive = small, poorly fitted or top-dose-only effect, or another doubt; inactive = no such curve, though single readings can be large; an effect the other way counts as inactive or inconclusive.
SMILES,HT1080NT lethal,HT1080 IDH1KD tx,TGFb inhibitor,Giardia killer,IL-1B inflam inh,HepG2 viability
CCOC(=O)[C@]12Cc3cc(Cl)ccc3[C@H]1N(C1CCCCC1)C(=O)c1cc(OC)ccc12,2.3µM*,1.8µM*,x,x,-110*,x
CCOC(=O)c1ccc(NC(=O)CCNS(=O)(=O)c2ccc3c(c2)oc(=O)n3C)cc1,11%,19%,u,-6,27,-67%
NS(=O)(=O)OC(CCc1ccccc1)C(Cl)(Cl)Cl (centres undefined),-3%,10%,u,10,36,-20%
C=C1C(C)C2C(Cc3ccccc3)NC(=O)C23C(OC(C)=O)C=CC(C)(O)CC(C)CC=CC3C1O (centres undefined),-4%,u,-19%,5,53,-20%
CCOC(=O)C1(c2ccccc2)CCN(CCC(=O)Nc2cccc(Br)c2)CC1,18µM*,23µM*,u,-9,-101*,-166%
O=C1COc2ccc(-c3csc(=Nc4ccc(OC(F)F)cc4)n3CC3CCCO3)cc2N1 (centres undefined),u,u,-23%,-3,-65*,-51%
CN1CCN(c2c(N)c(=O)oc3ccccc23)CC1,-2%,-11%,2%,-18,3,-2%
CN1CC[C@@]2(C)c3cc(O)ccc3N(C)C2O1 (some centres undefined),x,x,-21%,38,x,-21%
CCN1CCN(c2cn[nH]c(=O)c2Cl)CC1,3%,2%,6%,5,-19,-1%
O/N=C/c1c[nH]c2ccccc12,1%,-2%,-1%,-4,-1,2%
COC(=O)C1=C(c2ccc(S(C)(=O)=O)cc2)C[C@@H]2CC[C@H]1N2C(=O)NCc1ccccc1,-1%,8%,u,5,-3,-21%
CC1(C)C(C(=O)N2CCN(c3ccc(Cl)cc3)CC2)C1(C)C,-2%,-9%,-17%,-15,-3,-23%
CN1C(=O)c2ccccc2Sc2ccc(NC(=O)N3CCN(c4ccccc4)CC3)cc21,x,x,u,x,x,-21%
CC(C)CCOP(=O)(c1ccc(N(C)C)cc1)C(O)c1ccc(Cl)cc1Cl (centres undefined),23µM*,16µM*,u,26,-88*,-170%
CC(C)CNC(=O)c1c(N)n(Cc2ccco2)c2nc3ccccc3nc12,u,u,22µM*,11,-73*,-87%
CCSc1nnc([C@@H](N)Cc2c[nH]c3ccccc23)o1,4%,4%,-21%,6,0,-22%
CC1=C(C/C(C)=C/c2ccccc2)/C(=C/CO)[C@H](O)[C@](C)(O)C12CC2,18%,17%,-7%,1,-15,-7%
Cc1cccc(C)c1NC(=O)Cn1c(=O)n(CC2CCC(C(=O)NCCc3ccccc3)CC2)c(=O)c2ccccc21 (centres undefined),x,x,43%,x,x,-33%
COc1ccc(-c2ccc3c(c2)CN(C(=O)NC2CCCCC2)Cc2cnnn2-3)cc1,u,u,u,x,-53*,-12%
CCOC(=O)C1(c2ccccc2)CCN(CCC(=O)Nc2ccc(OC)cc2)CC1,-12%,-9%,-8%,x,-15,-20%
COc1ccc(OC)c(N2C(=O)NC(=O)/C(=C/c3ccc([N+](=O)[O-])s3)C2=O)c1,-1%,-28%,u,8,-73*,9%
CN1CC(C(=O)c2ccc([N+](=O)[O-])cc2)C(c2ccc(Cl)cc2)C1 (centres undefined),-2%,-24%,5%,-5,x,-10%
Cc1c(C=C2C(=O)NC(=O)NC2=O)c(=O)n(-c2ccccc2)n1C,15%,17%,6%,11,6,-20%
Cc1nnc(SCc2nc3ccccc3c(=O)n2-c2ccccc2Cl)n1N,9%,-2%,3%,-7,4,-3%
COc1ccc(NC2=NC(C)(C)CS2)cc1,25%,-3%,-2%,4,-55*,-42%
SMILES,HT1080NT lethal,HT1080 IDH1KD tx,TGFb inhibitor,Giardia killer,IL-1B inflam inh,HepG2 viability
CCOC(=O)c1ccc(NC(=O)CCc2nc(-c3ccc(C)cc3)no2)cc1,u,u,5%,1,-69*,-71%
COc1ccc2nc3oc(C(=O)N4CCC5(CC4)OCCO5)cc3cc2c1,12%,7%,-1%,-17,-11,-9%
C/C(=N\Nc1ccccc1)c1c(O)[nH]c(=O)[nH]c1=O,u,4.1µM*,-1%,-11,38,-34%
Cc1ccc2c(c1)N(C(=O)CCC(=O)N1CCC3(CC1)OCCO3)CCO2,-2%,9%,11%,-12,-7,11%
O=[N+]([O-])c1ccc(N2CCNCC2)c(Cl)c1,-5%,2%,-8%,-4,-14,2%
CC(C)(C)c1ccc(/C=C2\Oc3cc(OC(=O)N4CCOCC4)ccc3C2=O)cc1,21µM*,18µM*,u,-11,-77*,-23%
Cc1ccc2c(c1)C1CN(C)CCC1N2C(=O)c1cccnc1Cl (centres undefined),2%,4%,-2%,29,40,-28%
CCN(CC)c1ccc(C=C2C(=O)NC(=S)NC2=O)cc1,u,u,18µM*,-5,-97*,16µM*
CN(C)c1ccc(/C=C/[N+](=O)[O-])cc1,u,23µM*,-17%,-18,-64*,-12%
CN(C)c1ccc(C=C2C(=O)NC(=O)NC2=O)cc1,17%,6%,-5%,8,-5,-5%
Cn1cccc1/C=C1\C(=O)NC(=O)N(Cc2ccco2)C1=O,-11%,-9%,3%,-7,79,-5%
Cn1cc(C(=O)Cc2ccccc2)c2ccccc21,0%,0%,-2%,-9,-15,2%
C=CCNC(=O)c1c(N)n(CCN2CCOCC2)c2nc3ccccc3nc12,u,-27%,-25%,-8,u,-29%
C/C(=N\Nc1ccccc1)c1c(O)n(-c2ccccc2)c(=O)[nH]c1=O,u,4.6µM*,-23%,-30,x,-4%
CC(C)c1oc(=O)cc2c1[C@@H](O)[C@H]1OC(=O)[C@@]3(C)CC[C@@H](O)[C@@]2(C)C13 (some centres undefined),u,u,2µM*,-20,62,-25%
CCOC(=O)[C@]12Cc3ccccc3[C@H]1N(C(C)C)C(=O)c1ccccc12,u,21µM*,x,x,-116*,x
OCCNCCc1c[nH]c2ccc(OCc3ccccc3)cc12,u,-12%,-24%,-28,-17,-20%
